The panel holds about 83,000 compounds, 20% with a hit somewhere; the sample as a whole holds those more often.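 For each line, cells grew in 96-well plates with the test compound present at a single concentration for 48 hours.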 A number with no mark means an inactive call. The source made the active and inactive calls.

The subject of the assay is CCRF-CEM leukemia. In words: NCI-60 one-dose screen, 48 h (100 = growth as untreated, 0 = no growth, -100 = all killed). Conditions: 10 µM unless noted. How it is done:
Growth inhibition of the CCRF-CEM human tumor cell line is measured as a screen for anti-cancer activity. Cells are grown in 96 well plates and exposed to the test compound for 48 hours. Compounds are tested at a single concentration, which is 10^-5 M for most compounds. The reported endpoint is percent growth (GI% or GIPRCNT), where numbers from 0 - 100% represent growth inhibition, and numbers from -100% - 0 represent cell death. For example, a value of 40 represents 60% growth inhibition. A value of 0 means no net growth occurred over the course of the experiment. A value of -40 indicates 40% of cells at the beginning of the experiment died by the end of the experiment. A value of -100 means all cells are dead at the end of the experiment.
NCI-60 Human Tumor Cell Lines Screen was performed using the standard one-dose NCI protocol, which is described in more detail at https://dtp.cancer.gov/discovery_development/nci-60/default.htm.
Compounds with GIPRCNT values below 10 were considered active. Activity score was based on GIPRCNT using the following formula: […]
Score is 0 for GIPRCNT values of 100 or above, 50 for GIPRCNT values of 0, and 100 for GIPRCNT values of -100.
Take `CCOC(=O)[C@@H](C)C[C@H](Cc1ccccc1)NC(=O)c1csc([C@@H](C[C@H](C(C)C)N(C)C(=O)[C@@H](NC(=O)[C@H]2C[C@H](O)CCN2C)C(C)C)OC(C)=O)n1`: the growth was 4.67% (active).
Turning to `CCOP1(=O)CC(C)=C(Cl)C(P(=O)(OCC)OCC)C1` (stereo not given), the growth was -27.5% (active).
For `CCOc1ccccc1C(=O)OCC(Cl)(Cl)Cl`, the growth was 104%.
Next, `O=C1OCC2=C1C(c1ccccc1)c1cc3c(cc1N2)OCO3` (stereo not given): 11.6%.
`CC[C@H](C)[C@@H]([C@@H](CC(=O)N1CCC[C@H]1[C@H](OC)[C@@H](C)C(=O)N[C@H](C)[C@@H](O)c1ccccc1)OC)N(C)C(=O)[C@@H](NC(=O)[C@@H](NC)C(C)C)C(C)C`: the growth was 20.8%.
As to `CCNc1nc(Cl)nc(NCC)n1`, the growth was 96.8%.
Take `O=C(CC1(O)C(=O)Nc2ccccc21)c1ccc(C(=O)NCC2CCC3(CC2)OOC2(CCCCC2)OO3)cc1` (stereo not given): the growth is 7.85% (active).
Next, `CC12CCC3C(CCC4=CC(=O)CCC43CF)C1CCC2=O` (stereo not given): 88.2%; `O=C([O][Hg][CH2]C1COCC([CH2][Hg][O]C(=O)c2ccccc2)O1)c1ccccc1` (stereo not given): -10.3% (active).
Consider `CN1CCCCC1C(C)(O)c1ccccc1` (stereo not given), for which the growth is 112%.
Next, `Nc1c(F)cc(-c2nc3cc(F)ccc3[se]2)cc1Br`: 95.5%.
For the compound `COC(=O)[C@H](Cc1ccccc1)NC(=O)c1csc([C@@H](C[C@H](C(C)C)N(C)C(=O)[C@@H](NC(=O)[C@H]2CCCN2C)C2CC2)OC(C)=O)n1`, the growth is 4.07% (active).
Regarding `CN1C(=O)C(=Cc2cn(Cc3ccccc3)c3ccccc23)C(=O)N(C)C1=O`, the growth is 92%.
Next, `COC(=O)[C@@H](C)C[C@H](Cc1ccccc1)NC(=O)c1csc([C@@H](C[C@H](C(C)C)N(C)C(=O)C2(NC(=O)[C@H]3CCCCN3C)CC2)OC(C)=O)n1`: 3.37% (active).
Next, `O=C(CC1(O)C(=O)Nc2ccc(Br)cc21)c1ccc(C(=O)NCC2CCC3(CC2)OOC2(CCCCC2)OO3)cc1` (stereo not given): -34.4% (active); `CN1C(=O)N[C@H]2[C@@H]3NC(=O)c4ccc(Br)n4[C@@H]3C[C@]21O`: -15% (active); `CC(C)CCC1(CCCl)C(=O)NC(=O)NC1=O`: 95.3%.
Next, `Cc1c(C)c([N+](=O)[O-])c(C)c(C)c1[N+](=O)[O-]`: 99.1%; `O=c1[nH]cc(N(CCCl)CCCl)c(=O)[nH]1`: 31%.
On to `CN[C@@]1(c2ccccc2Cl)CCCC[C@@H]1NCC1CCCO1` (stereo not given in full), for which the growth is 99.8%.
Next, `[Au+].[N-]=C=O.c1ccc(CN2[CH-]N(Cc3ccccc3)C(c3ccccc3)=C2c2ccccc2)cc1`: 66.8%.
Next, `CCCCCCCCC(CO)NCCc1ccccc1` (stereo not given): 62%.
Next, `COC(=O)N[C@H]1CCc2c(Br)c(OC)c(OC)c(OC)c2-c2ccc(SC)c(=O)cc21`: 3.65% (active); `COC(=O)C1OC(Oc2ccc(N(CCCl)CCCl)cc2)C(OC(C)=O)C(OC(C)=O)C1OC(C)=O` (stereo not given): 37.2%; `O=C(N/N=C\c1ccc(N(CCCl)CCCl)cc1Cl)c1cccnc1`: 74.8%.
Take `CC[C@H](C)[C@@H]1OC(=O)C(C)(C)[C@H](O)[C@H](Cc2ccccc2)OC(=O)[C@H](C(C)C)OC(=O)[C@@H](NC(=O)c2cccc(NC=O)c2O)[C@@H](C)OC1=O`: the growth was 36.7%.
Take `COC(=O)[C@H](Cc1ccccc1)NNC(=O)c1csc([C@@H](C[C@H](C(C)C)N(C)C(=O)[C@@H](NC(=O)[C@H]2CCCCN2C)C2CC2)OC(C)=O)n1`: the growth was -2.7% (active).
Consider `COc1cc(NCCCN=C(N)N)c2ncccc2c1`, for which the growth is 95.8%.
Consider `CC(=O)O[C@H](C[C@H](C(C)C)N(C)C(=O)[C@@H](NC(=O)[C@H]1CCCCN1C)C(C)C)c1nc(C(=O)N[C@@H](Cc2ccccc2)C[C@H](C)C(=O)O)c(CCOCc2ccccc2)s1`, for which the growth is 9.38% (active).
Take `CCOC(=O)[C@@H](C)C[C@H](Cc1ccccc1)NC(=O)c1csc([C@@H](C[C@H](C(C)C)N(C)C(=O)[C@@H](NC(=O)[C@H]2CCCCN2C)C(C)(C)CC)OC(C)=O)n1`: the growth was 3.47% (active).
Next, `C=C1[C@@H](C)[C@H]2[C@H](Cc3ccccc3)NC(=O)[C@]23[C@@H](O)/C=C/[C@@](C)(O)C(=O)[C@@H](C)C/C=C/[C@H]3[C@@H]1O`: 48%; `C/C(=C\c1ccn(-c2ccc(N)c(F)c2)n1)[C@@H]1C[C@@H]2O[C@]2(C)CCC[C@H](C)[C@H](O)[C@@H](C)C(=O)C(C)(C)[C@@H](O)CC(=O)O1`: 12.1%; `N#CCCNc1ccccc1`: 80.6%.
Consider `COc1cc(C=Nc2cc(Cl)cc(Cl)c2)ccc1N(CCCl)CCCl`, for which the growth is 56.4%.
Next, `O=C(CN1CCN(C(=O)c2ccco2)CC1)Nc1ccc(Cl)cc1C(=O)c1ccccc1Cl`: 163%; `CC[C@H](C)[C@H](NC(=O)c1ccccn1)C(=O)N(C)[C@H](C[C@@H](OC(C)=O)c1nc(C(=O)N[C@@H](Cc2ccccc2)C[C@H](C)C(=O)OC)cs1)C(C)C`: 7.71% (active); `O=c1[nH]c2ccc([N+](=O)[O-])cc2c(=O)o1`: 96.1%.
Next, `N#CC1(c2ccccc2)CCN(Cc2ccccc2)CC1`: 86.3%; `CCC(C)(C)[C@H](NC(=O)[C@H]1CCCCN1C)C(=O)N(C)[C@H](C[C@@H](OC(C)=O)c1nc(C(=O)N[C@@H](Cc2ccccc2)C[C@H](C)C(=O)O)cs1)C(C)C`: 2.41% (active); `C/C(=C\c1cc(C(F)(F)F)nn1CCNC(=O)OC(C)(C)C)[C@@H]1C[C@@H]2O[C@]2(C)CCC[C@H](C)[C@H](O)[C@@H](C)C(=O)C(C)(C)[C@@H](O)CC(=O)O1`: 67.2%.
